Here are results for 13 compounds from PubChem BioAssay (Tox21).

Unmarked numbers belong to inactive results. Results filed as inconclusive are left out. The source made the active and inactive calls. Unless noted, the call rests on the fitted dose curve; in most records, active means well fitted curve in the direction sought with a large enough effect in the repeat runs; inconclusive means weak or mixed curves; inactive means no such curve, though single readings can be large; an effect the other way counts as inactive or inconclusive.

Assay [1] can be described thus: qHTS RealTime-Glo MT Cell Viability Assay in HEK293 cells - 0 hour (AID 1224880). Further: top concentration of the series differs between compounds; nearly all actives have a fitted effect of over 45% in size. The procedure, abridged:
(§1)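 HEK293 + NanoLuc + prosubstrate, 600 cells/well; 5 h, 37 C/5% CO2; compound 23 nL in DMSO by pintool; 37 C; luminescence read at 0, 8, 16, 24, 32 and 40 h time points.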

Assay [2] is described as follows: A CellTox Green Cytotoxicity Assay to monitor cytotoxicity in HEK293 cells - 32 hour (AID 1224881). Further: nearly all actives have a fitted effect of over 40% in size. An outline of the steps: (§2)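 Tox21 screen in HEK293: membrane-impermeant cyanine dye fluoresces on binding dead-cell DNA; compound pinned 5 h post-seeding, plates held at 37 C, signal read repeatedly through 40 h.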
Assay [3] in a line: A CellTox Green Cytotoxicity Assay to monitor cytotoxicity in HepG2 cells - 0 hour (AID 1224882). Further: nearly all actives have a fitted effect of over 35% in size. The procedure, abridged: (§3)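 Measurements at 0, 8, 16, 24, 32 and 40 h of treatment captured CellTox Green fluorescence in HepG2 cells that had been co-plated with reagent and preincubated 5 h at 37 C/5% CO2.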
Assay [4] can be described thus: A CellTox Green Cytotoxicity Assay to monitor cytotoxicity in HepG2 cells - 32 hour (AID 1224883). Further: nearly all actives have a fitted effect of over 50% in size. An outline of the steps: as §3
Assay [5] can be described thus: A CellTox Green Cytotoxicity Assay to monitor cytotoxicity in HEK293 cells - 8 hour (AID 1224884). Further: nearly all actives have a fitted effect of over 35% in size. An outline of the steps:
as §2

A short description of assay [6]: qHTS RealTime-Glo MT Cell Viability Assay in HepG2 cells - 16 hour (AID 1224885). Further: nearly all actives have a fitted effect of over 50% in size. The procedure, abridged:
(§4)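 Tox21 10K library screened in qHTS format on HepG2 cells carrying RealTime-Glo reagents. Compounds were added after a 5 h preincubation, and the luminescent signal from continuous culture was measured repeatedly during 40 h treatment.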
(In general: Quantitative high-throughput screening tests each substance at several concentrations.)

Assay [7] in a line: qHTS RealTime-Glo MT Cell Viability Assay in HEK293 cells - 24 hour (AID 1224886). Further: nearly all actives have a fitted effect of over 50% in size. Further: potency means the concentration at half of the fitted maximal effect. An outline of the steps: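 Luminescence generated by NanoLuc from substrate produced by living HEK293 cells served as the viability signal. Each value reflects the reading at its stated time point during continuous 40 h compound exposure at 37 C.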
Assay [8] in a line: qHTS RealTime-Glo MT Cell Viability Assay in HEK293 cells - 8 hour (AID 1224887). Further: nearly all actives have a fitted effect of over 50% in size. Further: potency means the concentration at half of the fitted maximal effect. An outline of the steps:
as §1

A short description of assay [9]: A CellTox Green Cytotoxicity Assay to monitor cytotoxicity in HEK293 cells - 16 hour (AID 1224888). Further: nearly all actives have a fitted effect of over 35% in size. The procedure, abridged: as §2
A short description of assay [10]: qHTS RealTime-Glo MT Cell Viability Assay in HepG2 cells - 0 hour (AID 1224889). Further: nearly all actives have a fitted effect of over 50% in size. An outline of the steps: as §4
Assay [11] in a line: A CellTox Green Cytotoxicity Assay to monitor cytotoxicity in HepG2 cells - 8 hour (AID 1224890). Further: nearly all actives have a fitted effect of over 45% in size. An outline of the steps:
as §3

Assay [12] in a line: qHTS assay to identify small molecule antagonists of the estrogen receptor alpha (ER-alpha) signaling pathway using the BG1 cell line in the presence of 0.1 nM 17-beta-estradiol - cell viability counter screen (AID 1259241). Further: nearly all actives have a fitted effect of over 40% in size. The procedure, abridged: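 Live-cell protease activity (CellTiter-Fluor fluorescence, 30 min) was read in the same wells after VM7Luc4E2 cells had been exposed to compounds with 0.1 nM 17beta-estradiol for 22 hr at 37C.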

The nature of assay [13]: qHTS assay to identify small molecule antagonists of the androgen receptor (AR) signaling pathway using the MDA cell line in the presence of 0.5 nM R1881 - cell viability counter screen (AID 1259242). Further: nearly all actives have a fitted effect of over 45% in size. The procedure, abridged:
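Concentration-response screen of compounds for toxicity in MDA-kb2 reporter cells: 16 hr at 37C with 0.5 nM R1881, endpoint live-cell protease fluorescence measured in the reporter wells.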

The nature of assay [14]: qHTS assay to identify small molecule phospholipidosis (PLD) inducers (AID 1259344; active means well fitted curve in the direction sought with a large enough effect; an effect the other way counts as inactive or inconclusive). An outline of the steps: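 Accumulated phospholipid, stained red by LipidTOX during 24 h compound treatment of HepG2 cells at 37 C, is quantified from images as pit number and intensity, normalised per cell using Hoechst-stained nuclei.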
Assay [15] is described as follows: qHTS assay to identify small molecule HDAC inhibitors (AID 1259364).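 Further: wild-type HCT-116 cells with endogenous class I/II HDAC activity; top concentration of the series differs between compounds; nearly all actives have a fitted effect of over 45% in size.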 The procedure, abridged: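 Screening used wild-type human colon HCT-116 cells incubated overnight, dosed with compounds for 2 hours, and assayed with a homogeneous luminogenic HDAC I/II reagent for 30 minutes at room temperature.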
A short description of assay [16]: qHTS assay to identify small molecule agonists of the sonic hedgehog signaling (Shh) pathway - cell viability counter screen (AID 1259366). Further: nearly all actives have a fitted effect of over 50% in size. The procedure, abridged: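 CellTiter-Fluor fluorescence read-out, 1 hr at 37C, added after 23hr compound exposure. Cells: 3T3 Gli1-Luc, an NIH/3T3 clone with stably integrated Gli1-Luc reporter, plated 4hr before compound.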

The nature of assay [17]: qHTS assay to identify small molecule antagonists of the sonic hedgehog signaling (Shh) pathway - cell viability counter screen (AID 1259367). Further: nearly all actives have a fitted effect of over 55% in size. Further: potency means the concentration at half of the fitted maximal effect. The procedure, abridged: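 CellTiter-Fluor signal in conditioned medium-stimulated 3T3 Gli1-Luc cells, 23 hr compound exposure, 37C.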
The target of assay [18] is Androgen receptor (Homo sapiens) (UniProt P10275). The assay is described as follows: qHTS assay to identify small molecule antagonists of the androgen receptor (AR) signaling pathway using the MDA cell line in the presence of 0.5 nM R1881 (AID 1259243). Further: nearly all actives have a fitted effect of over 50% in size. An outline of the steps:
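With R1881 held at 0.5 nM (final), compound effects on MMTV-luciferase expression in MDA-kb2 cells were scored by luminescence after a 16 hr, 37C incubation.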

In assay [19] the target is Estrogen receptor (Homo sapiens) (UniProt P03372). The assay can be described thus: qHTS assay to identify small molecule antagonists of the estrogen receptor alpha (ER-alpha) signaling pathway using the BG1 cell line in the presence of 0.1 nM 17-beta-estradiol (AID 1259244). Further: nearly all actives have a fitted effect of over 50% in size. Further: potency means the concentration at half of the fitted maximal effect. The procedure, abridged:
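Compounds were tested against 0.1 nM (final) 17beta-estradiol in VM7Luc4E2 cells, which express full-length ER-alpha and an ERE-luciferase reporter; luminescence was recorded following 22 h exposure.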

A short description of assay [20]: qHTS assay to identify small molecule HDAC inhibitors - cell viability counter screen (AID 1259365). An outline of the steps:
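HCT-116 (wild type), 1,500 cells/well, overnight 37C/5% CO2; compound in DMSO 2hr; CellTiter-Glo 30min RT; luminescence read.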

Sequence of Estrogen receptor (Homo sapiens) (P03372 whole entry, looked up): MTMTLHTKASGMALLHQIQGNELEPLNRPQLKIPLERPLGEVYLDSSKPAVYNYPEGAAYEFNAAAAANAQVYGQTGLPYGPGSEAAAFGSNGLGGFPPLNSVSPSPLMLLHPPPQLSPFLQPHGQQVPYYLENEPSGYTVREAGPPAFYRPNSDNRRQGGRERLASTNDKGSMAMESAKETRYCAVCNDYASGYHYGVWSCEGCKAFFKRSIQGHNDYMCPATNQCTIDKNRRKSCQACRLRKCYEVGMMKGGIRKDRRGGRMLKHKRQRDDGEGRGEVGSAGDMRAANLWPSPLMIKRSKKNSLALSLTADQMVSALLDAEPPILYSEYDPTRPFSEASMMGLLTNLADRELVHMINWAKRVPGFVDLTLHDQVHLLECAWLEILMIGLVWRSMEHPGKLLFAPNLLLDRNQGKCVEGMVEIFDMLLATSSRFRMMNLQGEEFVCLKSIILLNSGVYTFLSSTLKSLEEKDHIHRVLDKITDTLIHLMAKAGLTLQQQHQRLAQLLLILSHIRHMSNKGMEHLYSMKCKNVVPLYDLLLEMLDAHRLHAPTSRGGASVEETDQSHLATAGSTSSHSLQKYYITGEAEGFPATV
Sequence of Androgen receptor (Homo sapiens) (P10275 whole entry, looked up): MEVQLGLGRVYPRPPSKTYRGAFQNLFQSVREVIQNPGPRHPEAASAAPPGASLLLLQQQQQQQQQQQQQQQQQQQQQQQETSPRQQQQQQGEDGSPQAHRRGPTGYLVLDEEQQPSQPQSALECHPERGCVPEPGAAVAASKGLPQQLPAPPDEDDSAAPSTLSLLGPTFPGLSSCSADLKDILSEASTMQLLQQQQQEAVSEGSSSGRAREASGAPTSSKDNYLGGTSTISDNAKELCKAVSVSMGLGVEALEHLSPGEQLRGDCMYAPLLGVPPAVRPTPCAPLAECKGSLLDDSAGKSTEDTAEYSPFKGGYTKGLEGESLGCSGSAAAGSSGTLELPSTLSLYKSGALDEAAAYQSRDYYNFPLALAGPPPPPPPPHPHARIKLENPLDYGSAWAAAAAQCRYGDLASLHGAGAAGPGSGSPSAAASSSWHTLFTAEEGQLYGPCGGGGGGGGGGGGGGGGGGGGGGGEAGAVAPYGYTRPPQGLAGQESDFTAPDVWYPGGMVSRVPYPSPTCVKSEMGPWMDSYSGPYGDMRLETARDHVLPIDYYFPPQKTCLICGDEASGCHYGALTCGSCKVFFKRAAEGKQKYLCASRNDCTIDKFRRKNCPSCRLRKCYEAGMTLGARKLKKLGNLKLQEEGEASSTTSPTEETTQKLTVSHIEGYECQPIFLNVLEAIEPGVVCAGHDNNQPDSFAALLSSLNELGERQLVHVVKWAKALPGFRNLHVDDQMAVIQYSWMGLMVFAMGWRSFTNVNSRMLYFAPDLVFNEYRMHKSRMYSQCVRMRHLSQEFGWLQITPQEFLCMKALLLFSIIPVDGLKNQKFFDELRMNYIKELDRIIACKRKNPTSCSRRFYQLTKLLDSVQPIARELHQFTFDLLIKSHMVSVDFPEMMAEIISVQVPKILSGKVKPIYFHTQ

As to `Nc1nc(Cl)nc2c1ncn2[C@H]1C[C@H](O)[C@@H](CO)O1`, the Potency entry in assay [1], in [2], in [3], in [4], in assay [5] and in assay [7] was “inactive” in each case. The Potency result in assay [8], in assay [9], in assay [10], in [11], in assay [12] and in assay [13] was “inactive” each time. Besides, the Potency result in assay [14], in assay [15], in assay [16] and in assay [17] was “inactive” throughout. In addition, in assay [6], the call was inactive.

Take `CC[C@H](NC(C)C)[C@H](O)c1ccc(O)c2[nH]c(=O)ccc12`: the Potency result in assay [1], in [2], in [3], in assay [4], in assay [5] and in assay [7] was “inactive” in each case. Moreover, the Potency result in [8], in assay [9], in [10], in assay [11], in assay [12] and in [18] was “inactive” in each case. Also, the Potency entry in assay [19], in assay [14], in assay [15], in [16] and in [17] was “inactive” each time. For the same compound, the result in [6] and in assay [20] was inactive.

With `CC(C)CCCCCCCOC(=O)c1ccc(C(=O)OCCCCCCCC(C)C)c(C(=O)OCCCCCCCC(C)C)c1`, the Potency entry in assay [1], in assay [2], in assay [3], in [4], in assay [5] and in [7] was “inactive” each time. Moreover, the Potency result in assay [8], in assay [9], in assay [10], in assay [11], in assay [12] and in [13] was “inactive” in each case. Also, the Potency result in [15] and in [16] was “inactive” in each case. Moreover, the call in assay [6] and in assay [20] was inactive. Moreover, the Potency in assay [17] is 42.6 µM (active).

Turning to `C[Si](C)(C)O[Si](C)(C)O[Si](C)(C)C`, the Potency result in [1], in [2], in [3], in assay [4], in assay [5] and in assay [7] was “inactive” throughout. Further, the Potency entry in assay [8], in [9], in assay [10], in [11], in assay [12] and in assay [13] was “inactive” throughout. In addition, the Potency entry in [15] and in [16] was “inactive” each time. For the same compound, in [6], the compound was classed as inactive.

Consider `CCOC(OCC)OCC`, for which the Potency result in [1], in assay [2], in assay [3], in assay [4], in assay [5] and in assay [7] was “inactive” throughout. Also, the Potency result in assay [8], in assay [9], in [10], in [11], in assay [12] and in assay [13] was “inactive” each time. In addition, the Potency entry in assay [19], in assay [15], in assay [16] and in assay [17] was “inactive” in each case. Further, in assay [6], the outcome was inactive.

In the case of `CCCC(=O)OCc1ccccc1`, the Potency entry in assay [1], in assay [2], in assay [3], in assay [4], in assay [5] and in assay [7] was “inactive” each time. In addition, the Potency entry in assay [8], in assay [9], in assay [10], in assay [11], in assay [12] and in assay [13] was “inactive” in each case. The Potency entry in assay [19] and in assay [16] was “inactive” throughout. Besides, the result in assay [6] was inactive.

As to `CC(=O)S[C@H](C(=O)N[C@H]1Cc2ccccc2[C@H]2CCC[C@@H](C(=O)O)N2C1=O)C(C)C`, the Potency entry in assay [1], in assay [2], in assay [3], in [4], in assay [5] and in assay [7] was “inactive” throughout. Besides, the Potency result in assay [8], in assay [9], in [10], in assay [11], in assay [12] and in [13] was “inactive” throughout. The Potency result in assay [15], in assay [16] and in assay [17] was “inactive” in each case. Besides, the compound was classed as inactive in [6] and in [20].

`CO[C@@H]1COCC[C@@H]1N[C@@H]1CC[C@@](C(=O)N2CCc3ncc(C(F)(F)F)cc3C2)(C(C)C)C1`: the Potency entry in assay [1], in assay [2], in [3], in [4], in assay [5] and in [9] was “inactive” throughout. The Potency entry in assay [10], in assay [11], in assay [12], in [13], in assay [15] and in assay [16] was “inactive” each time. In addition, the Potency entry in [17] is “inactive”. Moreover, the outcome in assay [6] and in [20] was inactive. The Potency in assay [7] was 17.3 µM (active); in assay [8], 15.4 µM (active).

As for `N#C[C@@H]1CC(F)(F)CN1C(=O)CNC1CC2CCC(C1)N2c1ncccn1` (stereo not given in full), the Potency result in [1], in assay [2], in [3], in assay [4], in [5] and in assay [7] was “inactive” throughout. The Potency result in [8], in assay [9], in assay [10], in assay [11], in [12] and in assay [18] was “inactive” in each case. Besides, the Potency result in [19], in assay [15] and in assay [17] was “inactive” in each case. Further, the result in assay [6] and in [20] was inactive.

With `CC(C)CCCCCOC(=O)CS`, the Potency entry in assay [1], in [2], in assay [3], in [4], in assay [5] and in assay [7] was “inactive” in each case. Further, the Potency entry in assay [8], in assay [9], in assay [10], in assay [11], in assay [12] and in assay [13] was “inactive” in each case. Further, the Potency result in assay [16] and in [17] was “inactive” in each case. In addition, the call in [6] and in [20] was inactive.

On to `O=[N+]([O-])c1ccc(Cl)cc1Cl`, for which the Potency entry in assay [1], in assay [2], in assay [3], in assay [4], in assay [5] and in assay [7] was “inactive” in each case. In addition, the Potency result in [8], in assay [9], in [10], in assay [11], in assay [12] and in assay [13] was “inactive” throughout. The Potency result in assay [16] and in [17] was “inactive” throughout. For the same compound, the call in assay [6] and in assay [20] was inactive.

On to `COc1cc(CNC(=O)CCCC/C=C/C(C)C)ccc1O`, for which the Potency result in assay [1], in [2], in [3], in [4], in assay [5] and in [9] was “inactive” each time. The Potency result in [10], in assay [11], in assay [13], in assay [14], in assay [15] and in assay [16] was “inactive” throughout. In addition, the Potency entry in assay [17] was “inactive”. Besides, the compound was called inactive in assay [6] and in assay [20]. Further, the Potency in assay [7] is 4.77 µM (active); in assay [8], 2.39 µM (active); in assay [19], 59.5 µM (active).

As for `Cc1cc(C)c(C)c(O)c1`, the Potency entry in assay [1], in assay [2], in assay [3], in assay [4], in assay [5] and in assay [7] was “inactive” in each case. The Potency result in assay [8], in assay [10], in assay [11], in assay [12], in assay [13] and in assay [15] was “inactive” throughout. The Potency entry in assay [16] was “inactive”. Further, in assay [6], the result was inactive.
